Read-outs that look alike come from different tables or passages of the source.
Target: Q6ZSR9 (human, UniProt Q6ZSR9)
Conditions: read-out: apparent Kd, n = 1

Sequence of Q6ZSR9 (Q6ZSR9 whole entry, looked up): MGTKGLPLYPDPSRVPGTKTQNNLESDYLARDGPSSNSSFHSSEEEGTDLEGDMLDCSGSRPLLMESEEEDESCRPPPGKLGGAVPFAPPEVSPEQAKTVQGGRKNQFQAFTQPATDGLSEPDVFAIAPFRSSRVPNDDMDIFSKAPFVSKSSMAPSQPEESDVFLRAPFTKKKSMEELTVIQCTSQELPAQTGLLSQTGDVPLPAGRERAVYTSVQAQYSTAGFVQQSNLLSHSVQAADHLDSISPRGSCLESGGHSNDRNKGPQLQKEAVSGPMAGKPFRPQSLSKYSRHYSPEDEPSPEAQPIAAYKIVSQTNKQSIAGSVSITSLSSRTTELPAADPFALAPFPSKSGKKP

Lestaurtinib
potency estimated from few doses (compound concentrations:100 nM and 1000 nM (sheet 'Lestaurtinib' of Supplementary Table 1),run:Lestaurtinib_02496_R1,Plate:MR013): 65.5 nM | potency estimated from few doses (compound concentrations:100 nM and 1000 nM (sheet 'Lestaurtinib' of Supplementary Table 1),run:Lestaurtinib_02496_R2,Plate:MR013): 59.5 nM | potency estimated from few doses (compound concentrations:100 nM and 1000 nM (sheet 'Lestaurtinib' of Supplementary Table 1),run:Lestaurtinib_02496_R3,Plate:MR013): 66.8 nM | potency estimated from few doses (compound concentrations:100 nM and 1000 nM (sheet 'Lestaurtinib' of Supplementary Table 1),run:Lestaurtinib_02566_R2,Plate:MR014): 55.7 nM | potency estimated from few doses (compound concentrations:100 nM and 1000 nM (sheet 'Lestaurtinib' of Supplementary Table 1),run:Lestaurtinib_02566_R3,Plate:MR014): 80.5 nM | potency estimated from few doses (compound concentrations:100 nM and 1000 nM (sheet 'Lestaurtinib' of Supplementary Table 1),run:Lestaurtinib_02572_R1,Plate:MR015): 40.6 nM | potency estimated from few doses (compound concentrations:100 nM and 1000 nM (sheet 'Lestaurtinib' of Supplementary Table 1),run:Lestaurtinib_02572_R2,Plate:MR015): 74.4 nM | potency estimated from few doses (compound concentrations:100 nM and 1000 nM (sheet 'Lestaurtinib' of Supplementary Table 1),run:Lestaurtinib_02572_R3,Plate:MR015): 48.9 nM | potency estimated from few doses (compound concentrations:100 nM and 1000 nM (sheet 'Lestaurtinib' of Supplementary Table 1),run:Lestaurtinib_02577_R1,Plate:MR016): 63.4 nM | potency estimated from few doses (compound concentrations:100 nM and 1000 nM (sheet 'Lestaurtinib' of Supplementary Table 1),run:Lestaurtinib_02577_R2,Plate:MR016): 53.4 nM | potency estimated from few doses (compound concentrations:100 nM and 1000 nM (sheet 'Lestaurtinib' of Supplementary Table 1),run:Lestaurtinib_02577_R3,Plate:MR016): 59.4 nM | potency estimated from few doses (compound concentrations:100 nM and 1000 nM (sheet 'Lestaurtinib' of Supplementary Table 1),run:Lestaurtinib_02584_R1,Plate:MR017): 92.8 nM | potency estimated from few doses (compound concentrations:100 nM and 1000 nM (sheet 'Lestaurtinib' of Supplementary Table 1),run:Lestaurtinib_02584_R2,Plate:MR017): 64.9 nM | potency estimated from few doses (compound concentrations:100 nM and 1000 nM (sheet 'Lestaurtinib' of Supplementary Table 1),run:Lestaurtinib_02584_R3,Plate:MR017): 79 nM | potency estimated from few doses (compound concentrations:100 nM and 1000 nM (sheet 'Lestaurtinib' of Supplementary Table 1),run:Lestaurtinib_02601_R1,Plate:MR018): 49.8 nM | potency estimated from few doses (compound concentrations:100 nM and 1000 nM (sheet 'Lestaurtinib' of Supplementary Table 1),run:Lestaurtinib_02601_R3,Plate:MR018): 44.4 nM | potency estimated from few doses (compound concentrations:100 nM and 1000 nM (sheet 'Lestaurtinib' of Supplementary Table 1),run:Lestaurtinib_02606_R2,Plate:MR019): 52 nM | potency estimated from few doses (compound concentrations:100 nM and 1000 nM (sheet 'Lestaurtinib' of Supplementary Table 1),run:Lestaurtinib_02606_R3,Plate:MR019): 60.4 nM | potency estimated from few doses (compound concentrations:100 nM and 1000 nM (sheet 'Lestaurtinib' of Supplementary Table 1),run:Lestaurtinib_02624_R2,Plate:MR020): 61.1 nM | potency estimated from few doses (compound concentrations:100 nM and 1000 nM (sheet 'Lestaurtinib' of Supplementary Table 1),run:Lestaurtinib_02624_R3,Plate:MR020): 55.5 nM | potency estimated from few doses (compound concentrations:100 nM and 1000 nM (sheet 'Lestaurtinib' of Supplementary Table 1),run:Lestaurtinib_02724_R2,Plate:MR021): 51.2 nM | potency estimated from few doses (compound concentrations:100 nM and 1000 nM (sheet 'Lestaurtinib' of Supplementary Table 1),run:Lestaurtinib_02724_R3,Plate:MR021): 61.2 nM | potency estimated from few doses (compound concentrations:100 nM and 1000 nM (sheet 'Lestaurtinib' of Supplementary Table 1),run:Lestaurtinib_02741_R1,Plate:MR023): 77.1 nM | potency estimated from few doses (compound concentrations:100 nM and 1000 nM (sheet 'Lestaurtinib' of Supplementary Table 1),run:Lestaurtinib_02741_R2,Plate:MR023): 85.4 nM | potency estimated from few doses (compound concentrations:100 nM and 1000 nM (sheet 'Lestaurtinib' of Supplementary Table 1),run:Lestaurtinib_02741_R3,Plate:MR023): 77.2 nM | potency estimated from few doses (compound concentrations:100 nM and 1000 nM (sheet 'Lestaurtinib' of Supplementary Table 1),run:Lestaurtinib_02748_R1,Plate:MR024): 67.4 nM | potency estimated from few doses (compound concentrations:100 nM and 1000 nM (sheet 'Lestaurtinib' of Supplementary Table 1),run:Lestaurtinib_02748_R2,Plate:MR024): 46.2 nM | potency estimated from few doses (compound concentrations:100 nM and 1000 nM (sheet 'Lestaurtinib' of Supplementary Table 1),run:Lestaurtinib_02748_R3,Plate:MR024): 66.5 nM | potency estimated from few doses (compound concentrations:100 nM and 1000 nM (sheet 'Lestaurtinib' of Supplementary Table 1),run:Lestaurtinib_02752_R1,Plate:MR025): 48.7 nM | potency estimated from few doses (compound concentrations:100 nM and 1000 nM (sheet 'Lestaurtinib' of Supplementary Table 1),run:Lestaurtinib_02765_R2,Plate:MR026): 131 nM | potency estimated from few doses (compound concentrations:100 nM and 1000 nM (sheet 'Lestaurtinib' of Supplementary Table 1),run:Lestaurtinib_02765_R3,Plate:MR026): 71.7 nM | potency estimated from few doses (compound concentrations:100 nM and 1000 nM (sheet 'Lestaurtinib' of Supplementary Table 1),run:Lestaurtinib_02766_R1,Plate:MR027): 47.5 nM | potency estimated from few doses (compound concentrations:100 nM and 1000 nM (sheet 'Lestaurtinib' of Supplementary Table 1),run:Lestaurtinib_02766_R2,Plate:MR027): 37.3 nM | potency estimated from few doses (compound concentrations:100 nM and 1000 nM (sheet 'Lestaurtinib' of Supplementary Table 1),run:Lestaurtinib_02766_R3,Plate:MR027): 47 nM | potency estimated from few doses (compound concentrations:100 nM and 1000 nM (sheet 'Lestaurtinib' of Supplementary Table 1),run:Lestaurtinib_02768_R1,Plate:MR028): 48.3 nM | potency estimated from few doses (compound concentrations:100 nM and 1000 nM (sheet 'Lestaurtinib' of Supplementary Table 1),run:Lestaurtinib_02768_R2,Plate:MR028): 49.7 nM | potency estimated from few doses (compound concentrations:100 nM and 1000 nM (sheet 'Lestaurtinib' of Supplementary Table 1),run:Lestaurtinib_02768_R3,Plate:MR028): 57.7 nM | potency estimated from few doses (compound concentrations:100 nM and 1000 nM (sheet 'Lestaurtinib' of Supplementary Table 1),run:Lestaurtinib_02795_R1,Plate:MR022): 67.2 nM | potency estimated from few doses (compound concentrations:100 nM and 1000 nM (sheet 'Lestaurtinib' of Supplementary Table 1),run:Lestaurtinib_02795_R2,Plate:MR022): 73.9 nM | potency estimated from few doses (compound concentrations:100 nM and 1000 nM (sheet 'Lestaurtinib' of Supplementary Table 1),run:Lestaurtinib_02802_R1,Plate:MR029): 52.5 nM | potency estimated from few doses (compound concentrations:100 nM and 1000 nM (sheet 'Lestaurtinib' of Supplementary Table 1),run:Lestaurtinib_02802_R2,Plate:MR029): 43.8 nM | potency estimated from few doses (compound concentrations:100 nM and 1000 nM (sheet 'Lestaurtinib' of Supplementary Table 1),run:Lestaurtinib_02896_R3,Plate:MR030): 88 nM | potency estimated from few doses (compound concentrations:100 nM and 1000 nM (sheet 'Lestaurtinib' of Supplementary Table 1),run:Lestaurtinib_03172_R1,Plate:MR031): 51.8 nM

From publication PMC11062922 (Nature Chemical Biology, 2023)
